Measurements from article PMC5540273 (PLoS ONE, 2017).

Assays:
Settings in all cases: concentration: 1 μM, replicates: in singlicate; n = 1
[1] = test system: HIPK2
[2] = test system: HIPK3
[3] = test system: HIPK4
[4] = test system: HPK1
[5] = test system: HUNK
[6] = test system: ICK
[7] = test system: IGF1R
[8] = test system: T1, IKK-alpha
T1 construct: gene CHUK

[9] = test system: T2, IKK-beta
T2 construct: gene IKBKB

[10] = test system: T3, IKK-epsilon
T3 construct: gene IKBKE

[11] = test system: INSRR
[12] = test system: INSR
[13] = test system: IRAK1
[14] = test system: IRAK3
[15] = test system: IRAK4
[16] = test system: ITK
[17] = test system: JAK1(JH1domain-catalytic)
[18] = test system: JAK1(JH2domain-pseudokinase)
[19] = test system: JAK2(JH1domain-catalytic)
[20] = test system: JAK3(JH1domain-catalytic)
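Also: KINOMEscan kinase panel screen.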

SMILES	%Inh [1] [%]	%Inh [2] [%]	%Inh [3] [%]	%Inh [4] [%]	%Inh [5] [%]	%Inh [6] [%]	%Inh [7] [%]	%Inh [8] [%]	%Inh [9] [%]	%Inh [10] [%]	%Inh [11] [%]	%Inh [12] [%]	%Inh [13] [%]	%Inh [14] [%]	%Inh [15] [%]	%Inh [16] [%]	%Inh [17] [%]	%Inh [18] [%]	%Inh [19] [%]	%Inh [20] [%]
Clc1cccc(-c2nc(Nc3ccncc3)c3ccccc3n2)c1 [GW873004]	25	2	22	0	53	0	0	0	0	0	4	0	7	9	0	21	0	16	0	13
Fc1cccc(COc2ccc(Nc3ncnc4nn5ccccc5c34)cc2Cl)c1 [GW689066]	0	0	0	22	28	0	0	11	0	0	0	8	8	0	0	3	2	0	0	0
Cc1ccc(NC(=O)c2cccc(C#N)c2)cc1-c1ccc(C(=O)Nc2ccncc2)cc1 [GSK1398463]	0	8	0	40	0	35	14	32	36	15	2	6	24	9	21	16	3	6	39	0
FC(F)(F)c1ccc(-c2cc(-c3c[nH]nc3-c3ccccn3)ccn2)cc1 [GW599550]	0	21	0	26	0	0	28	0	0	47	0	0	25	5	3	11	29	0	14	0
COc1ccc(NC(=O)Nc2ccc(C)c(-c3ccc(C(=O)Nc4ccncc4)cc3)c2)cc1 [GSK1398475]	0	4	0	47	7	0	0	0	0	0	0	30	0	0	0	9	11	0	0	0
FC(F)(F)c1cc(Nc2nccc(-c3c(-c4ccc(Cl)cc4)nn4ncccc34)n2)ccc1Cl [GW829351]	0	0	0	0	67	0	0	0	0	0	0	0	0	0	0	0	0	0	13	0
C[C@H]1CC[C@@H](C(=O)Nc2ccccc2)CN1c1cc(-c2ccc3c(N)n[nH]c3c2)nc(N)n1 [GSK2283293]	0	0	0	37	0	0	15	7	0	8	0	0	0	16	0	17	0	0	0	0
C[C@@H]1CCN(C(=O)CO)C[C@@H]1N(C)c1ncnc2[nH]ccc12	0	0	0	0	0	0	0	0	0	0	9	0	0	19	0	0	94	21	100	98.8
Cn1cc(-c2ccc3c(c2)CCN3C(=O)Cc2cccc(C(F)(F)F)c2)c2c(N)ncnc21 [GSK2606414]	0	16	0	6	0	4	0	13	7	4	3	1	0	15	10	12	7	0	34	0
Nc1nc(-c2cccnc2)c(-c2ccnc3ccccc23)s1 [GW684083]	0	0	0	28	0	0	13	20	0	21	0	2	42	16	1	15	6	0	0	0
Cc1ccc(O)cc1Nc1cc(C(F)(F)F)nc2ccc(-c3ccncc3)cc12 [GW630823]	0	0	9	0	3	0	5	0	0	0	0	0	0	56	0	19	0	0	0	0
CCC(CC)(CC)n1cnc2c(N)ncnc21 [SKF-97620]	10	19	8	0	34	32	0	30	8	0	4	0	33	0	0	9	10	0	22	22
CNc1nccc(-c2c(-c3ccc(F)cc3)ncn2CCCN2CCOCC2)n1 [SB-222516]	0	0	0	0	39	37	2	0	0	0	0	0	6	10	9	4	0	0	8	0
O=C(c1ccc(-c2cc(-c3c[nH]nc3-c3ccccn3)ccn2)cc1)N1CCCC1 [GW792479]	0	0	24	20	9	0	0	0	0	0	0	6	0	0	0	0	0	15	0	39
Fc1ccc(-c2ncn(CCCNCc3ccccc3)c2-c2ccncc2)cc1	23	45	0	8	7	12	4	0	9	10	5	0	24	9	19	21	0	24	36	8
N#Cc1ccc(Oc2ccc(Nc3ncnc4cc[nH]c34)cc2Cl)cc1	32	10	4	0	1	0	0	2	17	12	0	0	16	3	13	9	12	25	19	4
CN1c2ccc(-c3ccc(C(=O)NCCO)cc3)cc2-c2[nH]ncc2S1(=O)=O	52	39	16	22	0	0	7	0	0	31	0	0	14	44	0	12	5	35	13	97.2
CS(=O)(=O)CCNCc1nc(-c2ccc3ncnc(Nc4ccc(OCc5cccc(F)c5)c(Cl)c4)c3c2)cs1.Cl [GW583340]	0	0	0	33	0	0	0	3	6	7	0	1	0	0	5	0	24	0	0	0
Fc1ccc(Nc2nccc(-c3c(-c4ccc(Cl)cc4)nn4ncccc34)n2)cc1F [GW829058]	11	36	19	16	40	25	6	34	29	0	20	19	24	7	0	18	0	12	39	37
COc1ccc(Nc2nccc(N3CCC(NC(=O)Nc4ccc5c(c4)OCO5)C3)n2)cc1 (stereo not drawn) [GSK1379745]	0	23	9	67	11	0	0	7	9	12	0	0	11	11	6	6	0	0	19	0
COC(=O)c1c(-c2ccccc2)c2cc(Cl)ccc2c(=O)n1Cc1ccc(S(C)(=O)=O)cc1	24	0	0	0	0	32	0	0	0	0	0	5	11	19	9	21	0	0	5	4
